Bioassay records as filed in PubChem BioAssay.
VCAM1 TNFa inh = reduces TNF alpha induced VCAM1 expression in HUVEC; HUVEC TNFa-induced VCAM-1 immunofluorescence, high-content imaging; inhibition, % at 2 µM; actives 0.48% (n = 95,000); AID 802;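 active = inhibition above the batch mean plus 3 SD, with images confirmed as a hit by eye, cut at about 37% in these data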
E-sel TNF inh = TNF alpha driven E-selectin expression inhibition | actives 0.71% (n = 120,000) | inhibition, % at 2 µM | AID 1246 | HUVEC TNFa-induced E-selectin immunofluorescence, high content;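 active = inhibition above the batch mean plus 3 SD, and confirmed as a hit on visual image review, cut at about 43% in these data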
HUVEC tox TNFa = toxic to HUVEC cells under TNF alpha stimulation | cell count reduction, % at 2 µM | actives 0.17% (n = 93,000) | AID 848 | HUVEC TNFalpha-stimulated, Hoechst cell count, imaging;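 active = cell count reduction exceeding the screen mean by over 5 SD, scaled to untreated wells per plate, cut at about 78% in these data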;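 also: cells counted after 24 h of TNF alpha exposure following the 1 h pretreatment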
cytoskel mod = modifiers of cytoskeleton assembly | inhibition, % at 2 µM | AID 836 | actives 0.18% (n = 91,000) | HUVEC TNFa F-actin phalloidin imaging, high content;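 active = inhibition above the batch mean plus 3 SD and confirmed as a hit by visual image inspection, cut at about 30% in these data, passing the limit was not always enough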
Each line names hits and unclear results; the compound was inactive in the other large screens. This is a sample that favours compounds with a hit; in the whole collection about 1.2% have one here.

COc1cccc(N2CCN(c3ncnc4c3[nH]c3ccc(F)cc34)CC2C)c1 (stereo unspecified)	VCAM1 TNFa inh 51.5, E-sel TNF inh 96.7
Cc1cc(=O)n2ccsc2n1	none (no result: VCAM1 TNFa inh, HUVEC tox TNFa, cytoskel mod)
COc1cccc(/C=N/Nc2nc(Nc3ccccc3)nc(-n3nc(C)cc3C)n2)c1O	VCAM1 TNFa inh 87
NC(=S)N/N=C/c1ccc(-c2cc(Cl)ccc2Cl)o1	VCAM1 TNFa inh 54
Cc1cc(N)ccc1S(C)(=O)=O	none
OC(COCC1CC=CCC1)Cn1cnc2ccccc21 (stereo unspecified)	none
CCOC(=O)C1CCCN(C(=O)COC(=O)c2cc(=O)c3ccccc3o2)C1 (stereo unspecified)	E-sel TNF inh 64
O=C(Nc1ccccc1)c1nnsc1S(=O)c1ccc(Cl)cc1 (stereo unspecified)	VCAM1 TNFa inh 43, E-sel TNF inh 80
CCc1nnc(NC(=O)CCC(=O)N2CCN(C3CCCCC3)CC2)s1	none
Cc1[nH]nc2c1C(=O)CC(C)(C)C2	none
CCOC(=O)CC(=O)CSc1nc2c(sc(=S)n2-c2ccccc2)c(=O)[nH]1	none (no result: E-sel TNF inh)
O=C(CSc1ccc2c(c1)OCCO2)NC(=O)Cc1ccccc1	none (no result: VCAM1 TNFa inh, HUVEC tox TNFa, cytoskel mod)
O=C(Nc1nc(-c2ccncc2)cs1)c1ccc(S(=O)(=O)N2CCOCC2)cc1	E-sel TNF inh 63
O=C(NCCN1C(=O)CSC1=O)c1ccccc1	E-sel TNF inh 69
O=C(c1ccc(Cl)cc1)N1CCCC(c2ccccc2)=N1	E-sel TNF inh 100
CCC(=O)Nc1nc(-c2ccccc2)ns1	VCAM1 TNFa inh 58 (no result: HUVEC tox TNFa)
O=Cc1cc2ccccc2nc1SCCCF	none (no result: VCAM1 TNFa inh, HUVEC tox TNFa, cytoskel mod)
O=C(CSc1ccc2ccccc2c1)Nc1ccc(S(=O)(=O)Nc2nccs2)cc1	none (no result: VCAM1 TNFa inh, HUVEC tox TNFa, cytoskel mod)
O=C(NCCSCc1c(F)cccc1Cl)c1ccc(CN2CCOCC2)cc1	none (no result: VCAM1 TNFa inh, HUVEC tox TNFa, cytoskel mod)
CC(C)(C)C(=O)Nc1cc(S(=O)(=O)N2CCCCC2)ccc1N1CCCCC1	none (no result: VCAM1 TNFa inh, HUVEC tox TNFa, cytoskel mod)
COc1ccc(CC(=O)OCc2cc3ccc(C)cc3[nH]c2=O)cc1	VCAM1 TNFa inh 93 (no result: E-sel TNF inh)
CN1/C(=C\C(=O)c2cncc(Br)c2)C(C)(C)c2ccccc21	none (no result: VCAM1 TNFa inh, HUVEC tox TNFa, cytoskel mod)
CCN(CC)c1ccc2cc(-c3nc4ccccc4[nH]3)c(=O)oc2c1	cytoskel mod 48
CCOC(=O)c1ccc2[nH]c3c(c2c1)CCCCC3=O	none
CCOc1cc(/C=N\NC(=O)Cc2ccccc2)ccc1OCC(=O)Nc1ccc(C)c(C)c1	VCAM1 TNFa inh 52
CCC(C)c1ccccc1OCCOCCN1CCCC1 (stereo unspecified)	none (no result: VCAM1 TNFa inh, HUVEC tox TNFa, cytoskel mod)
[O-][n+]1onc2c1C(N1CCOCC1)CCC2N1CCOCC1 (stereo unspecified)	E-sel TNF inh 82
CCN(CC)c1ccc2cc(-c3nnc(-c4ccc(Br)cc4)o3)c(=O)oc2c1	none
COc1ccc(CCNC(=O)c2ccc(N(C)S(=O)(=O)c3ccc(C)cc3)cc2)cc1OC	none (no result: VCAM1 TNFa inh, HUVEC tox TNFa, cytoskel mod)
COc1cc(NC(=O)Cc2c(C(=O)O)n(C)c3ccccc23)cc(OC)c1OC	none (no result: VCAM1 TNFa inh, HUVEC tox TNFa, cytoskel mod)
CC(C)(C)NC(=O)NC(=O)CN1CCN(C(c2ccccc2)c2ccccc2)CC1	none (no result: VCAM1 TNFa inh, HUVEC tox TNFa, cytoskel mod)
COc1ccccc1NC(=O)c1ccc(S(=O)(=O)N2CCCC2)cc1	E-sel TNF inh 100
CCc1c(C)c(C#N)c2nc3ccccc3n2c1Cl	E-sel TNF inh 67.2 (no result: VCAM1 TNFa inh, HUVEC tox TNFa, cytoskel mod)
O=C(c1cc2c(s1)-c1ccccc1S(=O)(=O)C2)N1CCN(Cc2ccccc2)CC1	none
O=C1CCCc2c1[nH]c1ccc(Cl)cc21	VCAM1 TNFa inh 76
CN=C(Nc1cc(C)nn1CCC#N)c1ccccc1	none
CCC(=O)N(Cc1ccc(S(N)(=O)=O)cc1)C1CC(=O)N(c2ccccc2)C1=O (stereo unspecified)	none (no result: VCAM1 TNFa inh, HUVEC tox TNFa, cytoskel mod)
Cc1nc(C#N)c(N/N=C/c2c(F)cccc2Cl)o1	none (no result: VCAM1 TNFa inh, HUVEC tox TNFa, cytoskel mod)
COc1cc(NC(=O)CN2CCC(C)CC2)c(C)cc1[N+](=O)[O-]	E-sel TNF inh 83 (no result: VCAM1 TNFa inh, HUVEC tox TNFa, cytoskel mod)
O=C(Cn1cccc1C(=O)c1ccccc1)NCCCN1CCOCC1	none (no result: E-sel TNF inh)
OCCC1CN(Cc2cccc3c2OCO3)CCN1C1CCCC1 (stereo unspecified)	none (no result: VCAM1 TNFa inh, HUVEC tox TNFa, cytoskel mod)
Cc1ccc(NC2=C/C(=N/S(=O)(=O)c3cccs3)c3ccccc3C2=O)cc1C	none (no result: VCAM1 TNFa inh, HUVEC tox TNFa, cytoskel mod)
CCc1cc[n+](CC(=O)Nc2ccc(Cl)cc2Cl)cc1	E-sel TNF inh 77 (no result: VCAM1 TNFa inh, HUVEC tox TNFa, cytoskel mod)
CCN(CC)c1ccc(NC(=O)COC(=O)/C=C/c2nc3ccccc3s2)cc1	E-sel TNF inh 62 (no result: VCAM1 TNFa inh, HUVEC tox TNFa, cytoskel mod)
CCCCN(C(=O)NC(=O)Nc1ccc(C)cn1)S(C)(=O)=O	none (no result: VCAM1 TNFa inh, HUVEC tox TNFa, cytoskel mod)
COc1ccc(/C(O)=C2\C(=O)C(=O)N(CCN3CCOCC3)C2c2ccccc2OC)cc1 (stereo unspecified)	none (no result: VCAM1 TNFa inh, HUVEC tox TNFa, cytoskel mod)
